Rows were chosen to be rich in hits. Some 4.2% of all compounds tested hit in one or more screens of this group.
Hsp70 activator = Hsp70 transcriptional activation, primary screen; HeLa Hsp70 promoter luciferase reporter, luminescence; scaled: vehicle 0, proteasome-inhibitor control 100%; 200,000 compounds, 0.04% hits; activation, % at 10 µM;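 active = activation above the mean across all tested compounds plus 3 SD, cutoff set per campaign, cut at about 5.5% in these data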;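 also: 100% = MG132 at 30 µM as the positive control and 0% = DMSO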
S1P4 antag = human S1P4 receptor antagonism; S1P4-expressing cells, antagonist mode, reporter read-out; AID 1510; 220,000 compounds, 0.26% hits; inhibition, % at 4.98 µM; O95977; in the data active = inhibition above about 29%;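 also: 0% = wells stimulated with agonist and 100% = vehicle wells without agonist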
Target sequence (O95977 whole entry, looked up): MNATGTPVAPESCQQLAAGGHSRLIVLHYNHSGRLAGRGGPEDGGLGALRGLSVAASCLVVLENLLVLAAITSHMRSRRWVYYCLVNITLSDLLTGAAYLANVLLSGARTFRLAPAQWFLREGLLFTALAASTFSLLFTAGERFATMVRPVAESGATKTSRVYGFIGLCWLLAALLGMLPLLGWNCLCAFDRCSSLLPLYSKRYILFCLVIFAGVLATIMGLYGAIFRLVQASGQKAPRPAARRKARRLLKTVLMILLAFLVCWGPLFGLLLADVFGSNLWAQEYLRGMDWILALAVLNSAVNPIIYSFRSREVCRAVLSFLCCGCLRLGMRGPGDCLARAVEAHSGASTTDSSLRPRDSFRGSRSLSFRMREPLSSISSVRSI
CHOP inh = CHOP inhibition in unfolded protein response; inhibition, % at 10 µM; 220,000 compounds, 3.8% hits; CHO-K1 CHOP-promoter luciferase, tunicamycin-induced, 15-18 h;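 active = compounds that reduced the stress-induced luciferase reporter signal by more than about 70% of percent inhibition, limit read from the data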;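 also: 0% = tunicamycin plus vehicle and 100% = wells without tunicamycin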
S1P4 agonist = human S1P4 receptor agonism | AID 1509 | O95977 | S1P4-expressing cell line, agonist reporter assay | 220,000 compounds, 0.35% hits | activation, % at 4.98 µM; in the data active = activation above about 11%;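 also: 0% = DMSO vehicle and 100% = reference agonist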
CHOP confirm = confirmation of CHOP induction inhibitors; AID 504437; inhibition, % at 10 µM; shares compounds with CHOP inh; 2,100 compounds, 45% hits; CHO-CHOP promoter luciferase reporter, tunicamycin-induced, luminescence;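 active = mean of three repeat readings of reporter signal inhibition above a set limit, cut at about 70% in these data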;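 also: 0% = tunicamycin plus vehicle and 100% = wells lacking tunicamycin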
Active calls of the source: *.

Results for CCCCC(CC)C(=O)Oc1ccc(O)c(C(C)(C)C)c1 (stereo unspecified) ?
Hsp70 activator: 0; S1P4 antag: 9; CHOP inh: 104*; S1P4 agonist: 0; CHOP confirm: 117*

How did FC(F)(F)c1cccc(NC(=S)Nc2ccc(Cl)cc2Cl)c1 do in these assays?
Hsp70 activator: 0; S1P4 antag: -18; CHOP inh: 105*; S1P4 agonist: 0; CHOP confirm: 101*

What do the screens show for `COCCn1c(=O)[nH]c2cc(C(=O)OC)ccc2c1=O`?
Hsp70 activator: 0; S1P4 antag: -10; CHOP inh: -17; S1P4 agonist: -4

Results for CC(C(=O)Nc1ccccc1Cl)c1ccc([N+](=O)[O-])cc1 (stereo unspecified) ?
Hsp70 activator: 0; S1P4 antag: 4; CHOP inh: -2; S1P4 agonist: 1

Results for CC(=O)C1=C(S(=O)(=O)c2ccc(C)cc2)CS(=O)(=O)C1 ?
Hsp70 activator: 0; S1P4 antag: -6; CHOP inh: 98*; S1P4 agonist: 2; CHOP confirm: 71*

Results for CCCCn1c(NS(=O)(=O)c2ccccc2)c(S(=O)(=O)c2ccc(C)cc2)c2nc3ccccc3nc21 ?
Hsp70 activator: 0; S1P4 antag: 10; CHOP inh: 99*; S1P4 agonist: 2; CHOP confirm: 76*

Results for COc1ccc(C(=O)Nc2ccc(N3CCN(Cc4ccccc4)CC3)cc2)cc1 ?
Hsp70 activator: 0; S1P4 antag: -10; CHOP inh: -9; S1P4 agonist: 1

Results for COC(=O)c1ccc2c(=O)n(CCN3CCOCC3)c(SCC(=O)c3ccccc3)nc2c1 ?
S1P4 antag: 11; CHOP inh: -10; S1P4 agonist: 1

What do the screens show for `CCOC(=O)c1ccc(COC(=O)c2ccc3c(c2)-c2ccccc2C3=O)cc1`?
Hsp70 activator: 0; S1P4 antag: 0; CHOP inh: 11; S1P4 agonist: 0

What do the screens show for `CCOC(=O)/C=C/S(=O)(=O)c1ccc(NC(C)=O)cc1`?
Hsp70 activator: 0; S1P4 antag: 26; S1P4 agonist: 0; CHOP confirm: 121*

Results for O=C1NN=C(c2ccc(Cl)cc2)CC1c1cccc(Cl)c1 (stereo unspecified) ?
Hsp70 activator: 0; S1P4 antag: -4; CHOP inh: 102*; S1P4 agonist: -1; CHOP confirm: 44

Results for CCc1nn(CC(=O)NCCCN(CC)c2cccc(C)c2)c(=O)c2cc3occc3n12 ?
Hsp70 activator: 0; S1P4 antag: -26; CHOP inh: 104*; S1P4 agonist: 2; CHOP confirm: 31

What do the screens show for `COc1ccc(/C=C/C(=O)O)cc1COc1ccccc1C`?
Hsp70 activator: 0; S1P4 antag: -1; CHOP inh: 40; S1P4 agonist: 1

How did N=C1/C(=C\c2ccc(-c3ccc(C(=O)O)cc3)o2)C(=O)N=C2SC=C(c3ccccc3)N12 do in these assays?
S1P4 antag: -18; CHOP inh: 100*; S1P4 agonist: 2; CHOP confirm: 38

Results for Cc1ccc(CCc2nnc(SCC(=O)Nc3ccccc3Cl)n2-c2ccccc2)o1 ?
Hsp70 activator: 0; S1P4 antag: -16; CHOP inh: 33; S1P4 agonist: 3

How did Cc1cc(NC(=O)c2sc(Nc3ccc(F)c(Cl)c3)nc2N)no1 do in these assays?
Hsp70 activator: 0; S1P4 antag: -4; CHOP inh: 100*; S1P4 agonist: -1; CHOP confirm: -32

How did CC(=O)c1cccc(NC(=S)NC(=O)Cc2ccccc2)c1 do in these assays?
Hsp70 activator: 0; S1P4 antag: -2; CHOP inh: 3; S1P4 agonist: 1

How did CCCCC1=CC2=C(c3ccco3)C(=O)C(C)(OC(=O)c3ccc(OC)cc3)C(=O)C2=CN1C1CCCCC1 (stereo unspecified) do in these assays?
CHOP inh: 101*; CHOP confirm: 6

Results for Cc1ccc(Cl)cc1NC(=O)CCC(=O)Nc1cc(Cl)ccc1C ?
Hsp70 activator: 0; S1P4 antag: -3; CHOP inh: 100*; S1P4 agonist: -2; CHOP confirm: -15

Results for Cc1cccc(N2CCN(C(=O)C3CCN(S(=O)(=O)c4cccc5cccnc45)CC3)CC2C)c1 (stereo unspecified) ?
CHOP inh: 28

What do the screens show for `Cc1ccc(C(=O)Oc2oc(-c3ccco3)nc2C=Nc2ccccc2)cc1`?
Hsp70 activator: 0; S1P4 antag: 0; CHOP inh: 102*; S1P4 agonist: 1; CHOP confirm: -24

Results for COn1c(SC(C)C)nc2ccccc2c1=O ?
Hsp70 activator: 0; S1P4 antag: -6; CHOP inh: 29; S1P4 agonist: 0

How did CCOc1cc(N2CCOCC2)c(OCC)cc1NC(=O)c1cc(-c2ccco2)nc2ccccc12 do in these assays?
Hsp70 activator: 0; S1P4 antag: -24; CHOP inh: 105*; S1P4 agonist: -1; CHOP confirm: 67

Results for O=C(Nc1nnc(COc2ccccc2F)s1)Nc1ccccc1F ?
S1P4 antag: -6; CHOP inh: 99*; S1P4 agonist: 1; CHOP confirm: -6

How did CCn1c(=O)cc(OCC(=O)N2CCCCCC2)c2ccccc21 do in these assays?
Hsp70 activator: 1; S1P4 antag: 6; CHOP inh: 1; S1P4 agonist: -1

How did Cc1cccc(N2CCN(C(=O)CS(=O)(=O)Cc3nc(-c4ccccc4F)oc3C)CC2C)c1 (stereo unspecified) do in these assays?
Hsp70 activator: 0; S1P4 antag: -7; CHOP inh: 98*; S1P4 agonist: -1; CHOP confirm: 80*

What do the screens show for `OC1(c2ccc(Br)cc2)CCNCC1`?
Hsp70 activator: -1; S1P4 antag: 1; CHOP inh: 101*; S1P4 agonist: -2; CHOP confirm: 25

Results for Cc1cc(NC(=O)Cn2c(C)nc3ccccc3c2=O)ccc1Br ?
Hsp70 activator: 0; S1P4 antag: 0; CHOP inh: 35; S1P4 agonist: 0

What do the screens show for `CCN1/C(=C/c2ccc3cc(C)ccc3[n+]2C)Sc2ccc3sccc3c21`?
Hsp70 activator: 0; S1P4 antag: -10; CHOP inh: 109*; S1P4 agonist: 0; CHOP confirm: 102*

How did CN(Cc1ccccc1)c1nc(-c2ccc([N+](=O)[O-])cc2)nc2ccccc12 do in these assays?
Hsp70 activator: 0; S1P4 antag: -10; CHOP inh: 30; S1P4 agonist: 3

Results for CC(C)(C)c1ccc(OCC(=O)NC2CCS(=O)(=O)C2)cc1 (stereo unspecified) ?
Hsp70 activator: 0; S1P4 antag: -13; CHOP inh: 33; S1P4 agonist: -2

Results for C/C(=N/NC(=O)CNc1ccc(C)cc1)c1ccc(Br)s1 ?
Hsp70 activator: 0; S1P4 antag: -16; CHOP inh: 65; S1P4 agonist: 0

Results for CN1/C(=C\C(=O)Nc2ccc(Cl)cc2)C(C)(C)c2ccccc21 ?
Hsp70 activator: 0; S1P4 antag: -15; CHOP inh: 39; S1P4 agonist: 3

Compound activity (PubChem BioAssay)
